Screens (PubChem)
Rows were chosen to be rich in hits. Some 21% of all compounds tested hit in one or more screens of this group.
DRD3 antagonist: qHTS of D3 Dopamine Receptor Antagonist: qHTS; 2.5% of 360,000 active; D3R cells, DiscoveRx beta-arrestin luminescence, antagonist mode; hits give low values; max response, negative = inhibition, %; D(3) dopamine receptor (Homo sapiens), P35462; in the data active = max response below about -50%; inconclusive = no clear call, values can overlap the other calls; note: % is set by controls: 0 for no effect and ±100 for the full control effect
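Cells plated overnight at 1500 cells/well, then exposed to library compounds with dopamine controls for 90 minutes at 37 degrees C. DiscoveRx reagent added for 30–60 minutes at room temperature; luminescence read, quantitative HTS format.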
IL-1B inflam inh: qHTS for Inhibitors of Inflammasome Signaling: IL-1-beta AlphaLISA Primary Screen; THP-1 LPS/ATP IL-1B secretion, AlphaLISA, 16 h; hits give low values; activity change, % at 57.5 µM; 4.7% of 360,000 active; AID 743279, 2014; in the data active = activity change below about -50%; inconclusive = mostly about -30% to -49%; note: % is set by controls: 0 for no effect and ±100 for the full control effect
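THP-1 cells pretreated 1 hr with compounds (up to 57.5 uM final), then stimulated with LPS (250 ng/mL final) plus ATP (1.25 mM final); secreted IL-1B measured by AlphaLISA after 16 hr, decreased signal indicating inhibition.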
D3 ag: qHTS of D3 Dopamine Receptor Agonist: qHTS. 0.58% of 410,000 active. AID 652048, 2013. D3R DiscoveRx beta-arrestin cells, luminescence, 90 min. max activation, %; in the data active = max activation above about 30%; note: 0% is about no effect
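Cells at 1500/well, incubated overnight, then treated with pinned compounds (dopamine as control) for 90 min at 37 degrees C. DiscoveRx reagent added for 30 - 60 minutes at room temperature; luminescence read.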
ClpP mod: qHTS Assay for Activators of ClpP; 1.9% of 340,000 active; purified B. subtilis ClpP, FRET peptide cleavage, 20 min; ATP-dependent Clp protease proteolytic subunit (Bacillus subtilis (strain 168)), P80244; Potency, µM (series often up to 57.5 µM), for the others: at the top dose activity change, negative = active; active = well fitted falling curve with a large enough effect; inconclusive = small, poorly fitted or top-dose-only effect; inactive = no such curve, though single readings can be large or run the other way; note: potency is the fitted concentration of half-maximal effect; the source files actives as falling curves though it sought activators and does not explain the sign; nearly all actives have a fitted effect of over 65% in size
Target sequence (P80244 whole entry, looked up): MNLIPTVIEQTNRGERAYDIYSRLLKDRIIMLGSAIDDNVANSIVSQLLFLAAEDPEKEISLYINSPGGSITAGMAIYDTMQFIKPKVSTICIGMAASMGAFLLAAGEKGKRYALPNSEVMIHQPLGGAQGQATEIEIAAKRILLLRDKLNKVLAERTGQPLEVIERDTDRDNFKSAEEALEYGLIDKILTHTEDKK
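ClpP 10 microg/mL final, pH 8 Tris/KCl buffer with BSA, glycerol, Tween-20; compound pinned in; FRET-FV substrate; RT 20 min; Ex320/Em430; ΔFRET vs ADEP 5.8 microM, DMSO, no enzyme.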
TDP1 cell CPT: qHTS for Inhibitors of human tyrosyl-DNA phosphodiesterase 1 (TDP1): qHTS in cells in presence of CPT | 12% of 420,000 active | Potency, µM (series often up to 46.2 µM), inactives show at the top dose activity change, negative = growth inhibition, usual class: inhibitors | chicken DT40 Tdp1-/-;hTDP1 cells + 20 nM CPT, ATP luminescence, 48 h; note: potency is the fitted concentration of half-maximal effect; % is set by controls: 0 for no effect and ±100 for the full control effect; nearly all actives have a fitted effect of over 55% in size
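Cell growth measured by CellTiter-Glo luminescence after a minimum 48 h, 37 C compound exposure with 20 nM CPT in Tdp1-knockout DT40 cells stably expressing hTDP1, seeded 400/well; qHTS titration format.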
TDP1 cell noCPT: qHTS for Inhibitors of human tyrosyl-DNA phosphodiesterase 1 (TDP1): qHTS in cells in absence of CPT | DT40 Tdp1-/- hTDP1 cells, no CPT, ATP luminescence, 48 h | 15% of 420,000 active | Potency, µM (top dose mostly 46.2 µM), for inactives: at the highest dose activity change, negative = growth inhibition, usual class: inhibitors; note: potency is the fitted concentration of half-maximal effect; % is set by controls: 0 for no effect and ±100 for the full control effect; nearly all actives have a fitted effect of over 55% in size
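Seeded 400 DT40-hTDP1 cells/well (vehicle DMSO, no 20 nM CPT); pinned compounds; ≥48 hr at 37 °C; CellTiter-Glo luminescence as viability measure.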
* marks the source's active call; other numbers are inactive results; ? = inconclusive; nt = no result given; ! = not active in a repeat. Unless noted, calls come from the whole dose curve; as a rule, active = well fitted inhibition curve with a large enough effect; inconclusive = small, poorly fitted or top-dose-only effect; inactive = flat fitted curve, though single readings scatter.

SMILES	DRD3 antagonist	IL-1B inflam inh	D3 ag	ClpP mod	TDP1 cell CPT	TDP1 cell noCPT
N/C(Cc1ccc([N+](=O)[O-])cc1)=N\OC(=O)c1ccc2ccccc2c1	?	3	4	-1%	9.2µM*	?
S=C(NCc1cccs1)Nc1cccc(Cl)c1	-25	18	-5	-1%	-18%	?
CCCCN(CCCC)C1=Nc2ccccc2N/C1=C(/C#N)C(=O)OCC	-19	-7	-3	-6%	21µM*	21µM*
CCOc1ccc(CN(C(=O)c2cc(=O)c3cc(Cl)ccc3o2)C2CCS(=O)(=O)C2)cc1 (stereo not given)	nt	nt	-4	3%	-1%	?
COc1ccccc1CNC(=O)CCC1N=C2c3ccccc3N=C(SCc3ccc(C)cc3C)N2C1=O (stereo not given)	nt	nt	6	4%	16µM*	?
COc1cccc(CN(C)C(=O)c2ccc(Oc3ccccc3)cc2)c1OC	12	-9	16	nt	26µM*	21µM*
COc1ccc(-n2nc(C(=O)N3CCN(c4cccc(C)c4C)CC3)c3c4ccccc4n(C)c3c2=O)cc1Cl	nt	nt	-8	-14%	11%	-10%
Cc1cc2c(cc1S(=O)(=O)Nc1cccc(C(F)(F)F)c1)OCCN2C	nt	nt	6	1%	-24%	?
CNC(=O)c1ccsc1NC(=O)CS(=O)(=O)c1ccc(F)cc1	28	19	1	-1%	?	?
CCOC(=O)[C@H]1[C@H]2COc3ccc(C)cc3[C@@H]2N2C(=O)CN(Cc3ccccc3)C(=O)[C@@]12C	-21	?	-24	2%	?	?
COc1ccccc1NC(=O)c1c(NCc2sccc2C)sc2c1CCCCC2	nt	nt	-9	0%	?	?
CC(=O)N1c2ccccc2CC1C(=O)N1CCN(c2cccc(Cl)c2)CC1 (stereo not given)	nt	nt	1	1%	?	-14%
Cn1nnc(NC(=O)c2cccc([N+](=O)[O-])c2)n1	22	0	2	0%	-3%	-4%
c1cnc2cc3c(cc2n1)C1CNCC3C1	nt	nt	-5	nt	?	?
CN(C1CCCCC1)S(=O)(=O)c1ccc(NC(=O)Cn2nc(-c3ccc(F)cc3)ccc2=O)cc1	-24	6	-4	-24%	?	21µM*
Cc1ccc(C)c(-c2ccc(=O)n(Cc3cccc(Br)c3)n2)c1	-3	-98*	1	-2%	-18%	?
N#Cc1cccc(C(=O)C(=O)N2CCN(C(=O)OCc3ccccc3)CC2)c1	16	-7	7	-1%	?	23µM*
COC(=O)c1cnc(Oc2c(Cl)cc(N)cc2Cl)cc1C(F)(F)F	7	nt	7	nt	?	15µM*
CCOc1cc(C2Sc3ccccc3NC3=C2C(=O)c2ccccc23)ccc1O (stereo not given)	nt	nt	-11	-8%	?	?
C(=C\c1ccc2ccccc2n1)/c1ccc2ccccc2n1	nt	nt	nt	4%	13µM*	?
CCN(CC(=O)Nc1ccc(Br)c(C)c1)CC(=O)NC(C)C	-15	-3	-5	-7%	?	15µM*
CCC(=O)N1CCc2cc(S(=O)(=O)NCCC(=O)Nc3ccc(N(CC)CC)cc3C)ccc21	nt	nt	3	-1%	?	23µM*
